In PubChem BioAssay (NCI):
Compounds without any hit were thinned out: in the full panel of roughly 83,000, 20% have a hit.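 Negative percent growth values reflect cell death: -40 means 40% of the cells present at the start died, and -100 means all died.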 Calls of active or inactive are those of the source. The calls were made as follows: active = growth percent below 10; inactive = the rest.

What was measured:
Experiment in all cases: NCI-60 one-dose screen, 48 h (100 = growth as untreated, 0 = no growth, -100 = all killed)
Details in all cases: 10 µM unless noted
SR leukemia = tested on: SR leukemia
OVCAR-8 ovarian = tested on: OVCAR-8 ovarian
OVCAR-5 ovarian = tested on: OVCAR-5 ovarian
OVCAR-4 ovarian = tested on: OVCAR-4 ovarian
SK-OV-3 ovarian = tested on: SK-OV-3 ovarian
IGROV1 ovarian = tested on: IGROV1 ovarian
OVCAR-3 ovarian = tested on: OVCAR-3 ovarian
HS 578T breast = tested on: HS 578T breast
NCI/ADR-RES ovarian = tested on: NCI/ADR-RES ovarian
RPMI-8226 leukemia = tested on: RPMI-8226 leukemia

Measured: growth

CN1CCN=C1c1ccc(NC(=O)c2ccc(C(=O)Nc3ccc(C4=NCCN4C)cc3)cc2)cc1
inactive: SR leukemia 89.4% | OVCAR-8 ovarian 85.7% | OVCAR-5 ovarian 87.5% | OVCAR-4 ovarian 98.3% | SK-OV-3 ovarian 96.5% | IGROV1 ovarian 90.1% | OVCAR-3 ovarian 109% | HS 578T breast 80.3% | NCI/ADR-RES ovarian 100%

C=C(C)C(=O)Nc1ccc(NC(C)C)cc1
inactive: SR leukemia 96.6% | OVCAR-8 ovarian 93.5% | OVCAR-5 ovarian 117% | OVCAR-4 ovarian 111% | SK-OV-3 ovarian 109% | IGROV1 ovarian 120% | OVCAR-3 ovarian 121% | HS 578T breast 141% | NCI/ADR-RES ovarian 112%

Cc1cc2nc3[nH]c4ccccc4c3nc2cc1C
active: IGROV1 ovarian -6.27% | HS 578T breast 1.63%
inactive: SR leukemia 14.2% | OVCAR-8 ovarian 62.3% | OVCAR-5 ovarian 102% | OVCAR-4 ovarian 82.8% | SK-OV-3 ovarian 86.2% | OVCAR-3 ovarian 92% | NCI/ADR-RES ovarian 78.9%

CNC(=O)c1cc(Oc2ccc(NC(=O)Nc3ccc(Cl)c(SC)c3)c(F)c2)ccn1
inactive: SR leukemia 31.4% | RPMI-8226 leukemia 27.6% | OVCAR-8 ovarian 49.9% | OVCAR-4 ovarian 16.3% | SK-OV-3 ovarian 79.5% | OVCAR-3 ovarian 61.2% | HS 578T breast 56% | NCI/ADR-RES ovarian 47.8%

CSc1nc2c(c(=O)[nH]1)C1(C(=O)Nc3ccccc31)c1c(nc(SC)[nH]c1=O)N2
inactive: SR leukemia 98.8% | RPMI-8226 leukemia 108% | OVCAR-8 ovarian 110% | OVCAR-4 ovarian 109% | SK-OV-3 ovarian 114% | IGROV1 ovarian 102% | OVCAR-3 ovarian 105% | HS 578T breast 106% | NCI/ADR-RES ovarian 108%

CCCCN1CCCn2c1nc1c2c(=O)n(CCC)c(=O)n1CCC
inactive: SR leukemia 67.1% | RPMI-8226 leukemia 110% | OVCAR-8 ovarian 102% | OVCAR-4 ovarian 101% | SK-OV-3 ovarian 101% | IGROV1 ovarian 110% | OVCAR-3 ovarian 94.8% | HS 578T breast 96.4% | NCI/ADR-RES ovarian 99.8%

CCOc1cc2ncc(C#N)c(Nc3ccc(OCc4cccc(F)c4)c(Cl)c3)c2cc1NC(=O)CC1CCSS1 (stereo unspecified)
active: SR leukemia -9.65% | OVCAR-4 ovarian -33.3% | SK-OV-3 ovarian -93.6% | IGROV1 ovarian -2.65%
inactive: RPMI-8226 leukemia 62.4% | OVCAR-8 ovarian 44.2% | OVCAR-3 ovarian 37.3% | HS 578T breast 55.9% | NCI/ADR-RES ovarian 78.9%

OC(COc1cccc2ccccc12)CN1CCN(c2ccccc2Cl)CC1 (stereo unspecified)
inactive: SR leukemia 78.3% | OVCAR-8 ovarian 98.4% | OVCAR-5 ovarian 85.3% | OVCAR-4 ovarian 92.7% | SK-OV-3 ovarian 89.2% | IGROV1 ovarian 117% | OVCAR-3 ovarian 101% | HS 578T breast 107% | NCI/ADR-RES ovarian 89.4%

Oc1ccc(N=Cc2ccccc2O)cc1
inactive: SR leukemia 83.7% | OVCAR-8 ovarian 83.6% | OVCAR-5 ovarian 87.3% | OVCAR-4 ovarian 89.3% | SK-OV-3 ovarian 98.5% | IGROV1 ovarian 90.2% | OVCAR-3 ovarian 90.6% | HS 578T breast 112% | NCI/ADR-RES ovarian 98.2%

O=c1ccccc(-c2ccc(-c3ccco3)cc2)c1O
active: RPMI-8226 leukemia 8.75%
inactive: SR leukemia 10% | OVCAR-8 ovarian 12.7% | OVCAR-4 ovarian 23.7% | SK-OV-3 ovarian 18.2% | IGROV1 ovarian 12.9% | OVCAR-3 ovarian 28.8% | HS 578T breast 59.3% | NCI/ADR-RES ovarian 12%

COc1cc(Nc2cc(C)nc(N3CCN(c4ccnc5cc(Cl)ccc45)CC3)n2)cc(OC)c1
active: SR leukemia -4.09% | RPMI-8226 leukemia -13.5% | IGROV1 ovarian -22.9% | OVCAR-3 ovarian 6.15%
inactive: OVCAR-8 ovarian 12.7% | OVCAR-4 ovarian 34.5% | SK-OV-3 ovarian 15.4% | HS 578T breast 18.2%

c1csc(C2=NN3C(C2)c2ccccc2OC3c2ccncc2)c1 (stereo unspecified)
inactive: SR leukemia 100% | RPMI-8226 leukemia 92.8% | OVCAR-8 ovarian 96.1% | OVCAR-4 ovarian 90.9% | SK-OV-3 ovarian 93.8% | IGROV1 ovarian 76.1% | OVCAR-3 ovarian 98.9% | HS 578T breast 87.2% | NCI/ADR-RES ovarian 98.4%

Cc1ccc(C(SCC(N)C(=O)O)(c2ccccc2)c2ccc(C)cc2)cc1 (stereo unspecified)
active: SR leukemia -29.8% | OVCAR-8 ovarian -32.5% | OVCAR-5 ovarian 6.69% | IGROV1 ovarian -32% | OVCAR-3 ovarian -48% | HS 578T breast -45.6% | NCI/ADR-RES ovarian 7.01%
inactive: OVCAR-4 ovarian 61.5% | SK-OV-3 ovarian 28.6%

CCCCCC(=O)Oc1ccc(/C(=C(\C)c2ccc(OC)cc2)c2ccc(OCCN3CCCCC3)cc2)cc1
active: SR leukemia -2% | RPMI-8226 leukemia 9.96%
inactive: OVCAR-8 ovarian 74.3% | OVCAR-4 ovarian 54.5% | SK-OV-3 ovarian 68.2% | IGROV1 ovarian 79% | OVCAR-3 ovarian 74.9% | HS 578T breast 64.9% | NCI/ADR-RES ovarian 71.2%

CC/C=C\C[C@H]1C/C=C2/C(=O)C=C[C@H]2C/C=C\CCCC(=O)O1
active: SR leukemia 4.6% | RPMI-8226 leukemia -10% | OVCAR-8 ovarian 0.796% | OVCAR-3 ovarian 6.53%
inactive: OVCAR-4 ovarian 29.5% | SK-OV-3 ovarian 37.3% | IGROV1 ovarian 12.4% | HS 578T breast 54.2% | NCI/ADR-RES ovarian 22.4%

Cn1c(=O)[nH]c(=O)c2nc(CCC(=O)NCCC(=O)O)c(=O)[nH]c21
inactive: SR leukemia 113% | RPMI-8226 leukemia 111% | OVCAR-8 ovarian 101% | OVCAR-4 ovarian 106% | SK-OV-3 ovarian 101% | IGROV1 ovarian 98.6% | OVCAR-3 ovarian 113% | HS 578T breast 89.8% | NCI/ADR-RES ovarian 105%

Cc1cc(N2CCCCC2)nc(NC2CCCC(Nc3ccnc4cc(Cl)ccc34)C2)n1 (stereo unspecified)
active: SR leukemia -53.5% | RPMI-8226 leukemia -52.4% | OVCAR-8 ovarian -82.9% | OVCAR-4 ovarian -38.8% | SK-OV-3 ovarian -71.7% | OVCAR-3 ovarian -69% | HS 578T breast -48.6% | NCI/ADR-RES ovarian -41.8%

CC(C)(C)N1CCC1CN (stereo unspecified)
inactive: SR leukemia 101% | OVCAR-8 ovarian 97.5% | OVCAR-5 ovarian 107% | OVCAR-4 ovarian 103% | SK-OV-3 ovarian 104% | IGROV1 ovarian 112% | OVCAR-3 ovarian 103% | HS 578T breast 117% | NCI/ADR-RES ovarian 113%

CC(C)C[C@@H](NC(=O)[C@@H](Cc1ccccc1)NC(=O)c1cnccn1)B1Oc2ccc(C[C@H](NC(=O)[C@H](Cc3ccc4c(c3)OB([C@@H](CC(C)C)NC(=O)[C@@H](Cc3ccccc3)NC(=O)c3cnccn3)O4)NC(=O)[C@@H](N)CC3CCC4OB([C@@H](CC(C)C)NC(=O)[C@@H](CC5CCCCC5)NC(=O)C5CNCCN5)OC4C3)C(=O)NCCCC[C@@H]3NC(=O)[C@@H](Cc4ccccc4)NC(=O)[C@H](CC(=O)O)NC(=O)CNC(=O)[C@H](CCCNC(=N)N)NC3=O)cc2O1 (stereo partly specified)
active: SR leukemia 1.49% | RPMI-8226 leukemia 0.76% | OVCAR-8 ovarian -45.3% | OVCAR-4 ovarian -26.7% | SK-OV-3 ovarian -30% | IGROV1 ovarian -8.65% | OVCAR-3 ovarian -49.3% | HS 578T breast 5.06% | NCI/ADR-RES ovarian -8.71%

O=C(N(c1ccccc1)c1ccccc1)n1ccc2nc(Cl)nc(Cl)c21
inactive: SR leukemia 54.4% | RPMI-8226 leukemia 16.1% | OVCAR-8 ovarian 63.2% | OVCAR-4 ovarian 63.3% | SK-OV-3 ovarian 49.7% | IGROV1 ovarian 68.5% | OVCAR-3 ovarian 30% | HS 578T breast 42.2% | NCI/ADR-RES ovarian 35.8%

COc1ccc(SC2c3cc(OC)c(OC)cc3Oc3nc(N)c(C#N)c(N)c32)cc1 (stereo unspecified)
active: SR leukemia -36.2% | RPMI-8226 leukemia -36.1% | OVCAR-8 ovarian -85.4% | OVCAR-4 ovarian -97.1% | SK-OV-3 ovarian -81.3% | IGROV1 ovarian -77.1% | OVCAR-3 ovarian -96.1% | HS 578T breast -2.22% | NCI/ADR-RES ovarian -16.3%

CC1=CC(C)(C)Nc2ccc(Cc3ccc4c(c3)C(C)=CC(C)(C)N4)cc21
inactive: SR leukemia 118% | OVCAR-8 ovarian 96.9% | OVCAR-5 ovarian 89.7% | OVCAR-4 ovarian 72.2% | SK-OV-3 ovarian 105% | IGROV1 ovarian 92.7% | OVCAR-3 ovarian 97.4% | HS 578T breast 103% | NCI/ADR-RES ovarian 100%

O=C1C=C(OCC=C(Cl)Cl)C(=O)c2ccccc21
inactive: SR leukemia 51.6% | RPMI-8226 leukemia 45.6% | OVCAR-8 ovarian 71.5% | OVCAR-4 ovarian 15.9% | SK-OV-3 ovarian 102% | IGROV1 ovarian 75.6% | OVCAR-3 ovarian 32.2% | HS 578T breast 55.5% | NCI/ADR-RES ovarian 33.8%

COC(=O)c1ccc(Cn2cnc3c(N)ncnc32)cc1
inactive: SR leukemia 104% | RPMI-8226 leukemia 104% | OVCAR-8 ovarian 112% | SK-OV-3 ovarian 107% | IGROV1 ovarian 126% | OVCAR-3 ovarian 118% | HS 578T breast 95.4% | NCI/ADR-RES ovarian 110%

COc1ccc(CN2c3ccccc3Oc3ccccc32)cc1F
inactive: SR leukemia 27.1% | RPMI-8226 leukemia 61.5% | OVCAR-8 ovarian 64.5% | OVCAR-4 ovarian 71.7% | SK-OV-3 ovarian 46.5% | IGROV1 ovarian 52.1% | OVCAR-3 ovarian 43.1% | HS 578T breast 62.3% | NCI/ADR-RES ovarian 41.5%

C(=C\c1nccc2c1[nH]c1ccccc12)/c1ccccc1
inactive: SR leukemia 82.7% | OVCAR-8 ovarian 26.1% | OVCAR-5 ovarian 62.9% | OVCAR-4 ovarian 14.9% | SK-OV-3 ovarian 24.7% | HS 578T breast 29.2% | NCI/ADR-RES ovarian 15.5%
active: IGROV1 ovarian -15.9% | OVCAR-3 ovarian -13.3%

C#Cc1cccc(NC(=O)c2ccccc2NC(=O)C=C)c1
inactive: SR leukemia 101% [8.25 µM] | RPMI-8226 leukemia 66.9% [8.25 µM] | OVCAR-8 ovarian 91.4% [8.25 µM] | OVCAR-4 ovarian 100% [8.25 µM] | SK-OV-3 ovarian 99.2% [8.25 µM] | OVCAR-3 ovarian 104% [8.25 µM] | HS 578T breast 89.9% [8.25 µM] | NCI/ADR-RES ovarian 103% [8.25 µM]

CCOC(=O)c1sc(Nc2ccc(Cl)cc2)nc1C
inactive: SR leukemia 11% | OVCAR-8 ovarian 19.8% | OVCAR-4 ovarian 18.2% | SK-OV-3 ovarian 20.3% | IGROV1 ovarian 19.3% | OVCAR-3 ovarian 27.4% | HS 578T breast 10.1% | NCI/ADR-RES ovarian 17.5%
active: RPMI-8226 leukemia 7.4%

COc1cccc(/C=C2\Oc3cc(OCCN4CCCC4)ccc3C2=O)c1
inactive: SR leukemia 22.2% | RPMI-8226 leukemia 91.7% | OVCAR-8 ovarian 98.4% | OVCAR-4 ovarian 111% | SK-OV-3 ovarian 108% | IGROV1 ovarian 98.6% | OVCAR-3 ovarian 97% | HS 578T breast 91.8% | NCI/ADR-RES ovarian 93.8%
